Data on 16 molecules can be found in PubChem BioAssay (NCI).

Experiment in all cases: NCI-60 one-dose screen, 48 h (100 = growth as untreated, 0 = no growth, -100 = all killed)
Common to all, as to conditions: 10 µM unless noted

The test system of assay [1] is HCT-15 colon.
The subject of assay [2] is HT29 colon.
The subject of assay [3] is SNB-75 CNS.
The test system of assay [4] is SNB-19 CNS.
For assay [5], the system named is PC-3 prostate.
Assay [6] has as its system SK-MEL-5 melanoma.
Assay [7] concerns UACC-62 melanoma.
For assay [8], the system named is LOX IMVI melanoma.
Assay [9] has as its system SK-MEL-28 melanoma.

Structures are written as SMILES. About 83,000 compounds went through this panel and 20% of them were active in at least one assay; those are over-represented in the sample as a whole.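 Each cell line was grown in a 96-well plate and treated with one concentration of compound for 48 hours. Values below 10 were considered active.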 Values without a mark were called inactive. Active and inactive are the calls of the source.

For `Cc1nn(-c2ccccc2)c2nc3c(nc12)C1=NCCN1C(c1ccc(Cl)cc1)N3` (stereo not drawn), the growth in assay [1] is 66.4%; in assay [2], 19%; in [3] it was 62.1%; in assay [4], 109%; in assay [5] it was 55.1%; in [6], 65.6%. The figures for the growth in [7], in assay [8] and in [9] were 84.8%, 79.1% and 73.3%, respectively.

For the molecule `COc1cc2ccc(C(C)=O)cc2cc1OC`, the growth was 97.3% in [1]; 112% in [2]; 104% in assay [4]; 91.2% in [5]; 96.5% in assay [6]; 89.4% in [7]. Also, the growth in assay [8] was 92.3%; in [9] it was 131%.

As to `COc1cc(Cl)cc(-c2nn(C(=O)NCCN3CCOCC3)cc2-c2ccncc2)c1`, the growth was 45.7% in assay [1]; 34.1% in assay [2]; 28.9% in assay [3]; 69.2% in [4]; 70.6% in [5]; 35.5% in assay [6]. For the same molecule, the growth in assay [7] was 52.4%; in assay [8], 63.2%; in assay [9], 61.4%.

Regarding `COc1cc2ncnc(Nc3ccc(S(=O)(=O)Nc4nccs4)cc3)c2cc1OCCCN1CCOCC1`, the growth in [1] is 104%; in assay [2], 106%; in assay [3], 95.1%; in assay [4] it was 104%; in assay [5], 99%; in assay [6], 108%. In addition, the results for the growth in [7], in [8] and in assay [9] were 98.7%, 97.2% and 109%, respectively.

As for `NNc1ccc(S(N)(=O)=O)cc1`, the growth is 110% in [1]; 89.9% in assay [3]; 90.2% in assay [5]; 100% in assay [6]; 86.4% in [8]; 108% in assay [9].

`CCN(CC)Cc1cc(Nc2ccnc3ccc(OC)cc23)ccc1O`: the growth in assay [1] was 32.4%; in assay [2], -24.3% (active); in [3], 101%; in assay [4], 74.4%; in assay [5], 39.8%; in [6], 50.4%. For the same molecule, the growth in assay [7] is 87.7%; in [8], 4.78% (active); in assay [9] it was 105%.

Consider `O=c1c2cc(Br)cc(Br)c2nc(-c2ccc(Cl)cc2)n1/N=C/c1cccc(F)c1`, for which the growth was 75.2% in assay [1]; 62.1% in [2]; -0.938% (active) in assay [3]; 57.6% in assay [4]; 67% in assay [5]; 70.9% in [6]. Moreover, the growth in assay [7] is 74.6%; in assay [8] it was 62.4%; in assay [9] it was 85.1%.

Regarding `COc1ccc(-n2nc(C(=O)Nc3ccc(F)cc3)nc2-c2cc(OC)c(OC)c(OC)c2)cc1`, the growth in assay [1] was 82.2%; in [2], 95.8%; in assay [4], 92.3%; in assay [5], 79.2%; in assay [6] it was 80.3%; in assay [7], 83.7%. Moreover, the growth in [8] was 94.3%; in [9], 119%.

For the molecule `CC(C)OC1OC(OC(C)C)C(OC(C)C)OC1OC(C)C` (stereo not drawn), the growth in assay [1] was 98.1%; in assay [2], 95.8%; in [3], 99%; in [4], 90.9%; in [5] it was 91.8%; in assay [6], 110%. In addition, the growth in assay [7] is 85.9%; in [8], 102%; in assay [9], 106%.

Turning to `CCCCCCCCCCCCCC`, the growth is 106% in assay [1]; 72.4% in assay [3]; 88.1% in assay [5]; 108% in assay [6]; 94.9% in [8]; 106% in assay [9].

As to `COC(=O)CSc1ccc(Cl)cc1`, the growth in [1] was 106%; in assay [2] it was 103%; in assay [3] it was 94.9%; in assay [4], 103%; in [5] it was 107%; in assay [6], 114%. Further, the growth in [7] is 114%; in [8], 102%; in [9] it was 108%.

`CCN(CC)CCCCCCCCNc1c2ccc(Cl)cc2nc2ccc(OC)cc12`: the growth in [1] is -39% (active); in assay [3] it was -85.6% (active); in [4], -30.9% (active); in [5], -56.4% (active); in assay [6], -97.7% (active); in assay [7] it was -82.1% (active). For the same molecule, the growth in [8] is -78.2% (active); in [9], -85.8% (active).

On to `CSc1nc(N)c2[nH]c(-c3cc4ccccc4[nH]c3=O)nc2n1`, for which the growth in assay [1] is 64.8%; in assay [2], 94.2%; in [3] it was 113%; in [4], 109%; in assay [5] it was 78.7%; in assay [6], 100%. Besides, the growth was 83.4% in assay [7], 69.9% in assay [8] and 116% in assay [9].

As to `O=C(Nc1cccc(-n2ccc3c(NC(=O)c4ccccc4)nccc32)c1)c1ccc(Cl)c(Cl)c1`, the growth in assay [1] is -62% (active); in assay [3], 2.32% (active); in [4] it was -40.3% (active); in [5], -60.5% (active); in [6], -100% (active); in [7] it was -61.3% (active). In addition, the values for the growth in assay [8] and in [9] were -84.4% (active) and -60.4% (active), respectively.

As to `C=C1C(=O)O[C@H]2[C@H]1CC/C(COC(=O)NCc1[nH]nc3ccccc13)=C\CC[C@@]1(C)O[C@@H]21`, the growth in [1] is 5.35% (active); in assay [2], -32.6% (active); in assay [3] it was 64.9%; in assay [4], 67.8%; in [5] it was 28.8%; in [6] it was 25.7%. Moreover, the growth is 16.5% in assay [7], -17.2% (active) in [8] and 30.3% in [9].

For `COc1ccc(Nc2nc(N)nc3c(=O)[nH]ccc23)cc1`, the growth in [1] is 109%; in assay [2], 103%; in [3], 107%; in assay [4] it was 101%; in assay [5], 81.5%; in assay [6], 111%. Moreover, the growth was 111% in assay [7] and 124% in assay [9].
